These results are taken from PubChem BioAssay (EPA / NIEHS).

SMILES strings stand for the structures. Where “and” joins values, the source holds several entries; their conditions need not be identical. Equal entries are not always repeated. A structure can be active in one record and inactive in another. Calls of active or inactive are those of the source. How the source made its calls: active means hit-call score of the fitted dose curve at least 0.9, where 1 is the maximum; inactive means score below 0.9.

The nature of this assay: ATG_ISRE_CIS: Attagene CIS-FACTORIAL HepG2 Assay for human Interferon Regulatory Factor 1 (IRF1) binding to an Interferon-Stimulated Response Element (ISRE) (AID 2282948). As to conditions: HepG2 ISRE cis-reporter (Attagene), mRNA transcription readout; actives raise or lower the signal. The protocol: ATG_CIS is a cell-based, multiplexed-readout assay that uses HepG2, a human liver cell line, with measurements taken at 24 hours after chemical dosing in a 24-well plate.ATG_ISRE_CIS is one of 52 assay component(s) measured or calculated from the ATG_CIS assay. It is designed to make measurements of mRNA induction, a form of inducible reporter, as detected with fluorescence intensity signals by Reverse transcription polymerase chain reaction (RT-PCR) and Capillary electrophoresis technology.Data from the assay component ATG_ISRE_CIS was analyzed into 1 assay endpoint. This assay endpoint, ATG_ISRE_CIS, was analyzed with bidirectional fitting relative to DMSO as the negative control and baseline of activity. Using a type of inducible reporter, measures of mRNA for gain or loss-of-signal activity can be used to understand the reporter gene at the transcription factor-level as they relate to the gene IRF1. Furthermore, this assay endpoint can be referred to as a primary readout, because this assay has produced multiple assay endpoints where this one serves a reporter gene function. To generalize the intended target to other relatable targets, this assay endpoint is annotated to the dna binding intended target family, where the subfamily is interferon regulatory factors.
Human liver HepG2 cells are transiently transfected with multiple reporter transcription units (MRTUs) in 6-well plates using FuGene 6 reagent (Roche; 3 ml FuGene/1 mg DNA). The MRTU constructs are regulated by a cis-regulating element (promoter). […] A major difference between the CIS and TRANS system is that in CIS activities of endogenous TFs are measured, whereas the TRANS assay evaluates changes in activities of exogenous, chimeric NR-Gal4 proteins. […] At the end of 24 hour incubation, total RNA was isolated using TriZol reagent (Invitrogen). The isolated RNA is then reverse-transcribed using oligo(dT) primer and Mo-MLV reverse transcriptase (Invitrogen) with DNAse I (Ambion) treatment for 30 min. The one-tenth of the produced cDNA was amplified by PCR using Taq DNA polymerase (Invitrogen) and two reporter sequence-specific primers. The PCR products were fluorescently labeled by primer extension with 6-arboxyfluorescein (6-FAM) 5'-labeled reporter sequence-specific primer (2 min at 95 C, 20 s at 68 C and 10 min at 72 C) and these products were digested with 5U of HpaI (New England Biolabs) for 2h at 37 C. The fragments were purified using Qiaquick PCR columns (Qiagen), analyzed on an ABI 3130xL genetic analyzer (Applied Biosystems) with peak positions identified by using a set of X-rhodamine (ROX)-labeled MapMarker1000 molecular weight standards (BioVentures). The raw capillary electrophoresis data was processed using Attagraph software (Attagene).
With `Cc1ccc(C(C)(C)O)cc1`, the result was inactive. Same read-out and setting: next, `CCCC1CCC(=O)CC1`: “inactive”. For `CCCCOCC(C)OCC(C)O` (stereo not given), the result was inactive.

As a reminder, the AC50 is the concentration at which the activity in the assay is half-maximal. As for `CN(C)CCC=C1c2ccccc2CCc2ccccc21`, the AC50 is 21.5 µM (active). Turning to `Cc1cc(N)n(-c2ccccc2)n1`, the call was inactive.

With `CCC(=O)OC(C)(C)C1CC=C(C)CC1` (stereo not given), the outcome was inactive. The same measure, in the same setting: next, `Cc1cc(O)c(C)c(C)c1O`: “inactive”. Still for that read-out and setting: next, `[Cl][Dy]([Cl])[Cl]`: “inactive”; `CC/C=C\CCCCO`: “inactive”. The same measure, in the same setting: to `CCC(C)C1CCCCC1=O` (stereo not given) belongs “inactive”.

Turning to `CC/C=C\CCOC(C)OCC` (stereo not given), the compound was classed as inactive. Same read-out and setting: next, `CC1=CC[C@@H]2C[C@H]1C2(C)C`: “inactive”. Still for that read-out and setting: to `OCCN1CCOCC1` belongs “inactive”; to `COC(=O)c1ccc(C(=O)OC)cc1`, “inactive”; to `Cc1ccncc1`, “inactive”. `CC(=O)C1=C(C)[C@@H]2C[C@@]3(C1)[C@H](C)CC[C@H]3C2(C)C`: the AC50 was 73.2 µM (active). On to `O=C(O)c1cccc(Cl)n1`, for which the outcome was inactive.

`CC(CO)c1ccccc1` (stereo not given): the compound was classed as inactive. Same read-out and setting: to `CCC(=O)OC/C=C(\C)CCC=C(C)C` belongs “inactive”; to `CCC(=O)OCC=Cc1ccccc1`, “inactive”; to `CCc1cccc(O)c1`, “inactive”. Same read-out and setting: next, `CC(O)COCC(C)O` (stereo not given): “inactive”. Turning to `CCCCCCOc1ccc(O)cc1`, the compound was classed as inactive.

As for `CC(=O)CCC=C(C)CCC=C(C)C`, the call was inactive. `Nc1cc([N+](=O)[O-])ccc1C(=O)O`: the result was inactive. As for `C=C(C)C(=O)OCCN(C)C`, the compound was classed as inactive.

With `O=C1OCc2ccccc21`, the outcome was inactive. Consider `C#C[C@]1(O)CC[C@H]2[C@@H]3CCc4cc(O)ccc4[C@H]3CC[C@@]21C`, for which the AC50 is 33.4 µM (active) and 27.3 µM (active); the compound was called inactive. On to `Cc1cccc(C)c1`, for which the compound was called inactive. Still for that read-out and setting: next, `CCCCCCCCCCCCCCCCCC(=O)OCCCCCCCCCCCCCC(C)C`: “inactive”; `CN(C)c1ccc(C=O)cc1`: “inactive”; `O=C(O)c1ccco1`: “inactive”. As for `CC(O)CN` (stereo not given), the outcome was inactive.

With `O=C(OCc1ccccc1)c1ccccc1O`, the compound was classed as inactive.

In the case of `CCCO`, the compound was called inactive. Still for that read-out and setting: to `CN(C)C` belongs “inactive”; to `CCCC1CCOC(C)S1` (stereo not given), “inactive”.

Take `O=C(C=Cc1ccccc1)OCCCc1ccccc1`: the compound was classed as inactive. The same measure, in the same setting: next, `C[N+](C)(C)CCO`: “inactive”.
